Screens as filed in PubChem.
Hits are enriched below; roughly 19% of the tested compounds scored in any of these assays.
IL1B secr inh: qHTS for Inhibitors of Inflammasome Signaling: IL-1-beta AlphaLISA Primary Screen; THP-1 LPS/ATP IL-1B secretion, AlphaLISA, 16 h; hits give low values; activity change, % at 57.5 µM; hit rate 4.7% among 360,000; in the data active = activity change below about -50%; inconclusive = mostly about -30% to -49%
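THP-1 cells pretreated 1 hr with compounds (up to 57.5 uM final), then stimulated with LPS (250 ng/mL final) plus ATP (1.25 mM final); secreted IL-1B measured by AlphaLISA after 16 hr, decreased signal indicating inhibition.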
HT1080-NT tox: qHTS for induction of synthetic lethality in tumor cells producing 2HG: qHTS for the HT-1080-NT fibrosarcoma cell line; HT-1080-NT fibrosarcoma viability, CellTiter-Glo ATP luminescence, 48 h; Potency, µM (top dose mostly 46.1 µM), inactives show top-dose activity, negative = less viability, most hits filed as cytotoxic; hit rate 1.6% among 360,000;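 note: NT is the 2HG producing partner of a matched IDH1 knockdown line; potency is the fitted concentration of half-maximal effect; 0% = DMSO-treated cells and -100% = media-only wells without cells; nearly all actives have a fitted effect of over 55% in size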
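Toxicity toward the 2HG-producing NT line was scored as %Activity, normalised to DMSO and no-cell wells, from CellTiter-Glo luminescence after 48 hours' treatment.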
DT40 TDP1 no CPT: qHTS for Inhibitors of human tyrosyl-DNA phosphodiesterase 1 (TDP1): qHTS in cells in absence of CPT; DT40 Tdp1-/- hTDP1 cells, no CPT, ATP luminescence, 48 h; AID 686978, 2013; hit rate 15% among 420,000; Potency, µM (titrated, usually from 46.2 µM), for the others: top-dose activity change, negative = growth inhibition, usual class: inhibitors; note: potency is the fitted concentration of half-maximal effect; nearly all actives have a fitted effect of over 55% in size
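Cells were dispensed at 400 per well, compounds added by pin tool, plates incubated ≥48 hr at 37 °C, then CellTiter-Glo added for 30 min at room temperature before luminescence reading. Line: DT40 Tdp1-/- complemented with hTDP1; camptothecin omitted.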
HT1080 IDH1KD tx: qHTS for induction of synthetic lethality in tumor cells producing 2HG: qHTS for the HT-1080-IDH1KD cell line | HT-1080 IDH1 knockdown viability, ATP luminescence, 48 h | Potency, µM (series often up to 46.1 µM), for the others: top-dose activity, negative = toxicity, hits mostly cytotoxic | hit rate 2% among 360,000;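 note: potency is the fitted concentration of half-maximal effect; 0% = DMSO wells and -100% = cell-free medium wells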
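CellTiter-Glo luminescence after 48 h compound exposure at 37 degrees C of IDH1-knockdown HT-1080 cells in 5% FBS RPMI. %Activity scaled between DMSO wells and cell-free media wells, with curves fitted and assigned curve classes.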
TDP1 cell CPT: qHTS for Inhibitors of human tyrosyl-DNA phosphodiesterase 1 (TDP1): qHTS in cells in presence of CPT | hit rate 12% among 420,000 | chicken DT40 Tdp1-/-;hTDP1 cells + 20 nM CPT, ATP luminescence, 48 h | Potency, µM (series often up to 46.2 µM), for the others: at the highest dose activity change, negative = growth inhibition, usual class: inhibitors | AID 686979, 2013; note: potency is the fitted concentration of half-maximal effect; nearly all actives have a fitted effect of over 55% in size
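Chicken DT40 Tdp1-/- cells complemented with human TDP1, 400 cells/well, exposed to compounds plus 20 nM camptothecin for at least 48 h at 37 C; viability read as ATP content by CellTiter-Glo luminescence.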
uPA generation: qHTS for Inhibitors of Cell Surface uPA Generation; cell surface uPA generation assay, qHTS; Potency, µM (series often up to 38.3 µM), for the others: top-dose activity change, negative = inhibition, hits mostly inhibitors; hit rate 0.31% among 330,000; active = well fitted inhibition curve with a large enough effect; inconclusive = small, poorly fitted or top-dose-only effect; inactive = no such curve, though single readings can be large or run the other way; tested in mouse RAW 264.7 cells; note: potency is the fitted concentration of half-maximal effect; nearly all actives have a fitted effect of over 55% in size
Numbers without * were called inactive; [ ] = another dose, or the depositor's remark. Unless noted, calls come from the whole dose curve; as a rule, active = well fitted curve in the direction sought with a large enough effect; inconclusive = small, poorly fitted or top-dose-only effect, or another doubt; inactive = no such curve, though single readings can be large; an effect the other way counts as inactive or inconclusive. Unless noted, % is set by controls: 0 for no effect and ±100 for the full control effect.

`CCCCC1CN(CCNC(=O)c2ccccn2)Cc2ccccc2O1` (stereo not given) gave DT40 TDP1 no CPT -4.3% and TDP1 cell CPT 10.9%[9.04 µM].
For Cc1[nH]nc2ncc(C(=O)c3ccccc3O)cc12 the results were IL1B secr inh -50.8*, HT1080-NT tox 1.4%, DT40 TDP1 no CPT inconclusive, HT1080 IDH1KD tx inconclusive, TDP1 cell CPT 10.3µM* and uPA generation -0.5%.
For COc1cccc(/C=N/NC(=O)C(=O)NCc2ccco2)c1O the results were IL1B secr inh 113.0, HT1080-NT tox 8.91µM*, DT40 TDP1 no CPT 20.6µM*, HT1080 IDH1KD tx 7.08µM*, TDP1 cell CPT 7.31µM* and uPA generation inconclusive.
CCOc1ccccc1N(CC(=O)Nc1cccc2ccccc12)S(C)(=O)=O was read as IL1B secr inh 4.8, HT1080-NT tox 0.2%, DT40 TDP1 no CPT 2.4%, HT1080 IDH1KD tx -0.4%, TDP1 cell CPT -8.9% and uPA generation -2.9%.
Screening Cn1cnc(S(=O)(=O)Nc2ccc(OC(F)(F)F)cc2)c1 returned IL1B secr inh -5.3, HT1080-NT tox 14.3%, DT40 TDP1 no CPT -0.2%, HT1080 IDH1KD tx -0.3%, TDP1 cell CPT 5.4% and uPA generation 6.3%.
Screening N#CC1=C(N)C2=CCCC[C@H]2[C@H](c2cccc(F)c2)C1(C#N)C#N returned IL1B secr inh -94.4*, HT1080-NT tox inconclusive, DT40 TDP1 no CPT inconclusive, HT1080 IDH1KD tx 16.4µM*, TDP1 cell CPT inconclusive and uPA generation -8.7%.
CCCCc1nnc(SCC(=O)Nc2nccs2)n1C was read as IL1B secr inh 16.4, HT1080-NT tox 3.2%, DT40 TDP1 no CPT 26.5%, HT1080 IDH1KD tx 6.7%, TDP1 cell CPT -8.3% and uPA generation 3.2%.
For Cc1nc(Nc2ccccc2Br)c2nnn(Cc3ccccc3)c2n1 the results were IL1B secr inh -15.9, HT1080-NT tox -3.2%, DT40 TDP1 no CPT inconclusive, HT1080 IDH1KD tx -7.0%, TDP1 cell CPT inconclusive and uPA generation inconclusive.
Screening COc1ccccc1NC(=O)C1=C(C)Nc2nc(SCc3ccccc3)nn2C1c1cccs1 (stereo not given) returned DT40 TDP1 no CPT 14.6µM* and TDP1 cell CPT -100.6%.
c1cc2c3c(cccc3c1)NC1(CCC3(CC1)Nc1cccc4cccc(c14)N3)N2 was read as IL1B secr inh -29.9, HT1080-NT tox 20.6µM*, DT40 TDP1 no CPT 13µM*, HT1080 IDH1KD tx inconclusive, TDP1 cell CPT 9.2µM* and uPA generation -0.7%.
Screening Cc1ccc([C@H]2C[C@H](n3cc(COC(=O)c4ccccc4)nn3)[C@@H](O)CN2CC2CCCCC2)cc1 returned IL1B secr inh 5.3, HT1080-NT tox 9.4%, DT40 TDP1 no CPT 20.6µM*, HT1080 IDH1KD tx 9.7% and TDP1 cell CPT inconclusive.
O=C(N=Nc1c(O)[nH]c2ccccc12)Nc1ccccc1 was read as IL1B secr inh -25.5, HT1080-NT tox 19.3%, DT40 TDP1 no CPT inconclusive, HT1080 IDH1KD tx 27.1%, TDP1 cell CPT 18.4µM* and uPA generation 4.1%.
`Cc1ccc(-n2nnnc2-c2cnn(-c3ccc(F)cc3)c2C(F)(F)F)cc1` gave IL1B secr inh -14.2, HT1080-NT tox -20.3%, DT40 TDP1 no CPT inconclusive, HT1080 IDH1KD tx 3.9%, TDP1 cell CPT 13µM* and uPA generation 2.6%.
Screening COCCNC(=O)c1c(N)n(-c2cccc(C)c2)c2nc3ccccc3nc12 returned IL1B secr inh -52.7*, HT1080-NT tox -27.5%, DT40 TDP1 no CPT inconclusive, HT1080 IDH1KD tx -28.0%, TDP1 cell CPT inconclusive and uPA generation 8.8%.
COC(=O)c1cc2oc3ccccc3c2n1CC(=O)Nc1ccc(F)c(Cl)c1 was read as DT40 TDP1 no CPT -26.3% and TDP1 cell CPT -50.8%.
For OC[C@@H]1CN(Cc2cccc(C(F)(F)F)c2)C[C@H](n2cnc3c(NCc4ccc(F)cc4)ncnc32)O1 the results were IL1B secr inh -24.7, HT1080-NT tox inconclusive, DT40 TDP1 no CPT 9.2µM*, HT1080 IDH1KD tx 20.6µM* and TDP1 cell CPT 18.4µM*.
Cc1cccc(C)c1NC(=O)C(C1CC1)n1c(-c2ccc(-c3ccccc3)cc2)nc2ccccc21 (stereo not given) was read as IL1B secr inh 0.3, HT1080-NT tox -11.8%, DT40 TDP1 no CPT inconclusive, HT1080 IDH1KD tx -15.1% and TDP1 cell CPT inconclusive.
For COCCNC(=O)C1(C)CCCN(CCS(=O)(=O)c2ccc(C)cc2)C1 (stereo not given) the results were IL1B secr inh 6.6, HT1080-NT tox -0.3%, DT40 TDP1 no CPT -11.5%, HT1080 IDH1KD tx -3.3% and TDP1 cell CPT -18.6%.
For O=C1c2ccccc2C(=O)c2c(O)ccc(O)c21 the results were DT40 TDP1 no CPT -10.1%[9.04 µM] and TDP1 cell CPT -5.7%[9.04 µM].
Screening O=C(c1ccncc1)N1CCC2(CC1)CN(c1ccc(-c3ccccc3)cc1)C2 returned DT40 TDP1 no CPT 7.31µM* and TDP1 cell CPT inconclusive.
CO/N=C(/C(=O)N[C@@H]1C(=O)N2C(C(=O)[O-])=C(C[n+]3ccn4ncccc43)CS[C@H]12)c1nsc(N)n1 was read as DT40 TDP1 no CPT -13.6% and TDP1 cell CPT 6.2%.
Screening Cc1ccc(NC(=O)Cn2nc(C)c3nn(-c4ccc(Cl)cc4)c(C)c3c2=O)cc1F returned DT40 TDP1 no CPT 16.4µM* and TDP1 cell CPT inconclusive.
For CCNC(=O)NC(=O)C(C)OC(=O)Cc1coc2cc3c(cc12)CCC3 (stereo not given) the results were IL1B secr inh 19.9, HT1080-NT tox -0.8%, DT40 TDP1 no CPT 1.6%, HT1080 IDH1KD tx 1.0%, TDP1 cell CPT -15.4% and uPA generation -1.4%.
O=C(COC(=O)/C=C/c1ccccc1)Nc1ccc(Cl)cn1 was read as IL1B secr inh 8.7, HT1080-NT tox 3.4%, DT40 TDP1 no CPT -10.1%, HT1080 IDH1KD tx 3.1%, TDP1 cell CPT -5.7% and uPA generation -0.1%.
`COCCNS(=O)(=O)c1ccc(Cl)c(C(=O)NC2CCN(Cc3ccccc3)CC2)c1` gave IL1B secr inh 4.7, HT1080-NT tox 8.3%, DT40 TDP1 no CPT -27.5%, HT1080 IDH1KD tx 1.4%, TDP1 cell CPT -9.2% and uPA generation 1.4%.
